Assay outcomes (PubChem BioAssay)
KB-3-1 cytotox = KB-3-1 parental cell cytotoxicity; 1.4% of 400,000 active; AID 1347075; Potency, µM (doses to about 46.1 µM), usual class: cytotoxic; KB-3-1 viability, CellTiter-Glo ATP luminescence, 72 h; also: nearly all actives have a fitted effect of over 60% in size
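KB-3-1 parental drug-naive adenocarcinoma cells in DMEM/10% FBS, incubated 72 h at 37 C with pin-transferred compounds across a concentration series. Viability by CellTiter-Glo luminescence; concentration-response curves fitted after normalization.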
KB-V1 cytotox = KB-V1 MDR subline cytotoxicity; KB-V1 MDR cells viability, CellTiter-Glo, 72 h; Potency, µM (top dose mostly 46.1 µM), usual class: cytotoxic; 3.4% of 400,000 active; AID 1347076; also: nearly all actives have a fitted effect of over 60% in size
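KB-V1, DMEM (no phenol red) + 10% FBS; cpd pin-transferred, titration series; 72 h, 37 degrees C; CellTiter-Glo, luminescence. Data normalized, curve-fit.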
IL1B secr inh = blocks inflammasome-driven IL-1 beta release; activity change, % at 57.5 µM; THP-1 LPS/ATP IL-1B secretion, AlphaLISA, 16 h; stronger effect = lower value; 4.7% of 360,000 active; in the data active = activity change below about -50%; inconclusive = mostly about -30% to -49%
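THP-1 cells pretreated 1 hr with compounds (up to 57.5 uM final), then stimulated with LPS (250 ng/mL final) plus ATP (1.25 mM final); secreted IL-1B measured by AlphaLISA after 16 hr, decreased signal indicating inhibition.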
MCF10A rerep = induces DNA re-replication in MCF 10a normal breast cells; AID 624296; MCF 10A DNA re-replication, Hoechst nuclear intensity, 48 h; Potency, µM (series often up to 46.1 µM), usual class: activators; 2.9% of 350,000 active; also: nearly all actives have a fitted effect of over 50% in size
SW480 rereplic = inducers of DNA re-replication in SW480 colon cancer cells. SW480 DNA re-replication, Hoechst DNA content imaging, 48 h. Potency, µM (highest dose often 46.1 µM), most hits filed as activators. 1.8% of 340,000 active. AID 624297; also: nearly all actives have a fitted effect of over 55% in size
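DNA re-replication was detected as more nuclei of elevated Hoechst intensity after 48 hr exposure to compound (23 nL pinned per well of 250 cells).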
A number is an active result; n = inactive; u = inconclusive; x = no result shown; ! = repeats disagree; [ ] = another dose, or the depositor's remark. Shown are actives, neighbours in structure and some others; about 9.9% of the full set was active somewhere. Unless noted, calls follow the shape of the dose curve; as a rule, active = well fitted curve in the direction sought with a large enough effect; inconclusive = small, poorly fitted or top-dose-only effect, or another doubt; inactive = no such curve, though single readings can be large; an effect the other way counts as inactive or inconclusive.

SMILES | KB-3-1 cytotox | KB-V1 cytotox | IL1B secr inh | MCF10A rerep | SW480 rereplic
COCCCn1c(=O)/c(=C/c2ccccc2OC(F)F)s/c1=C(\C#N)C(=O)NCCOC | n | u | n | n | n
COc1ccc(-[n+]2c(-c3ccccc3)cc(-c3ccc(C)cc3)cc2-c2ccccc2)cc1 | 2.6µM | n | -94 | u | u
COc1ccc(NS(=O)(=O)c2ccc3c(c2)oc(=O)n3C)cc1Cl | n | u | n | n | n
[O-]c1ccccc1-[n+]1c(-c2ccccc2)cc(-c2ccccc2)cc1-c1ccccc1 | 11.6µM | n | -83.9 | u | n[9.22 µM]
COCC(=O)N(c1c(C)cccc1C)C(C)C(=O)OC (stereo not given) | x | x | x | n | n
CCOC(=O)[C@]12Cc3cc(C)ccc3[C@H]1N(Cc1ccccc1)C(=O)c1cc(OC)ccc12 | 18µM | 9.2µM | -96 | x | x
CSCCC(c1nnnn1C1CCCCC1)N1CCC(n2c(=O)[nH]c3ccccc32)CC1 (stereo not given) | n | n | n | x | x
CCOC(=O)Cn1c(-c2ccccc2)ccc(C#N)c1=O | n | n | n | n | u
CCCCN1CCS(=O)(=O)N(Cc2ccccc2Br)CC(C(=O)OC)C1 (stereo not given) | u | u | n | u | u
CC(=O)O[C@H]1[C@H]2O[C@]23[C@@H]2CC[C@]4(O)C[C@@H](O)CC[C@]4(C)C2CC[C@]3(C)[C@H]1c1ccc(=O)oc1 (stereo not given in full) | u | n | u | n | n
NC(=O)c1ncn(C2OC(CO)C(O)C2O)n1 (stereo not given) | x | x | x | n | n
CCCCn1c(O)c(/C(CC)=N/N2CCCCC2c2cccnc2)c(=O)[nH]c1=S (stereo not given) | n | n | -63.7 | u | n
C=CC1CN2CCC1CC2C(OC(C)=O)c1ccnc2ccc(OC)cc12 (stereo not given) | n | n | n | n | n
Cn1nc(C(F)(F)F)c(-c2ccccc2)c1N | n | u | x | u | n
Cc1cccc(N2C(=O)NC(=O)/C(=C\C=C\c3ccco3)C2=O)c1 | u | n | -96 | 15µM | u
CC(=O)OC(C)(C)/C=C/C(=O)[C@](C)(O)C1[C@H](O)C[C@@]2(C)C3CC=C4C(C[C@H](O)C(=O)C4(C)C)[C@]3(C)C(=O)C[C@]12C (stereo not given in full) | 0.037µM | 0.92µM | -106 | u | u
NC(N)=N/N=C/c1ccc(N(c2ccccc2)c2ccccc2)cc1 | n | n | -55 | u | u
CC1CCC(NC(=O)c2cc3c(=O)n(C)c4ccccc4c3n2C)CC1 (stereo not given) | n | n | n | u | n
CSc1ccc(C(=O)C2CCCN(Cc3cccnc3)C2)cc1 (stereo not given) | n | u | n | n | n
CC(C)(O)/C=C/C(=O)C(C)(O)C1C(O)CC2(C)C3CC=C4C(C=C(O)C(=O)C4(C)C)C3(C)C(=O)CC12C (stereo not given) | 0.18µM | 0.92µM | -103 | 2.9µM | u
Cc1ccc(Cl)cc1N1CCN(C(=O)c2cn(C)c(=O)c3c2c2ccccc2n3C)CC1 | n | u | -68 | u | u
CC1CC(C)(O)CC(C(O)CC2CC(=O)NC(=O)C2)C1=O (stereo not given) | 0.92µM | 6.5µM | -101 | u | u
C#C[C@]1(O)CC[C@H]2[C@@H]3CCC4=CC(=O)CCC4(C)[C@H]3CCC21C (stereo not given in full) | x | x | x | n | n
CNCCc1nc(N)n[nH]1 | n | n | n | n | n
Cn1cc(NC(=O)CCl)cn1 | u | u | -102 | n | n
SMILES | KB-3-1 cytotox | KB-V1 cytotox | IL1B secr inh | MCF10A rerep | SW480 rereplic
CN1CCN(c2cccc3c2C(=O)c2ccccc2C3=O)CC1 | u | 18µM | -60 | n | n
COc1ccc(NC2Oc3cc4c(cc3C(c3cc(OC)c(OC)c(OC)c3)C2C)OCO4)cc1 (stereo not given) | 1.6µM | 5.8µM | -64 | 0.58µM | 1µM
CCCCc1nc2ccccc2c(=O)n1-c1ccc(Cl)cc1[N+](=O)[O-] | n | 4.11µM | n | n | n
CN1C(=O)/C(=C/C=C/c2ccco2)C(=O)NC1=S | n | n | n | n | u
CN(C)CCSC1c2ccccc2CSc2ccccc21 (stereo not given) | n | n | n | u | u
Cc1cccc(-n2c(CC3C(=O)Nc4ccc(C)cc43)nc3ccccc3c2=O)c1 (stereo not given) | n | n | x | x | x
CC(C)NCC(O)c1ccc(C2CCCC2)cc1 (stereo not given) | n | 23µM | u | n | n
COCCCn1c(=O)/c(=C\c2ccccc2OC(F)F)s/c1=C(/C#N)C(=O)NCCOC | n | n | n | 15µM | u
CC(C)(C)c1ccc(OCC(=O)Nc2ccc(Cl)cc2C(=O)c2ccccc2)cc1 | n | n | x | x | x
O=C(O)c1ccc(-[n+]2c(-c3ccccc3)cc(-c3ccccc3)cc2-c2ccccc2)cc1 | n | n | n | n | n
c1ccc(CCn2nnnc2CN2CCC(n3nnc4ccccc43)CC2)cc1 | n | 5.8µM | n | n | n
Cc1ccc(N2C(=O)NC(=O)/C(=C\c3ccoc3)C2=O)cc1 | n | n | n | u | n
CC(C)NCC(O)c1ccc(N)c(C#N)c1 (stereo not given) | x | x | x | n | n
CC(C)C[C@H]1CN([C@@H](CC(C)C)CN2CCCC2CN2C(=S)NC[C@@H]2Cc2ccc(O)cc2)C(=S)N1CC1CCCCCC1 (stereo not given in full) | u | u | u | u | n
Nc1ccc2c3c(cccc13)-c1ccccc1-2 | n | n | n | 2.9µM | 9.2µM
O=C1NC(=O)C(=Cc2ccc(-c3ccc(S(=O)(=O)N4CCOCC4)cc3)o2)C(=O)N1 | n | n | n | n | n
CCN(CC)C(=O)c1ccc(NC(=O)c2cccc(C(F)(F)F)c2)cc1 | n | n | u | n | u
